Assay results from PubChem BioAssay AID1362 (SRMLSC, 2008).
Screen size: about 190,000 compounds; about 4,000 (2.1%) were called active. Cut-off read from the data, not from the text of the source: active = inhibition above about 58%; inactive = the rest, inconclusive results apart; tested in S. cerevisiae. Shown is part of a subset that was picked to be rich in actives.

Experiment: growth inhibition of WT strain, primary screen, mitochondrial fusion inhibitor project, WT and mutant strains, chemical genetic (AID 1362)
Conditions: mitochondrial fusion phenotypic screen, at 10 µM
[1] = WT strain, growth inhibition, stronger effect = higher value

Cc1nn(-c2ccccc2)c2sc(C(=O)N(Cc3ccco3)C(C)C(=O)NC(C)(C)C)cc12 (centres undefined)
inhibition [1]: 68.7% (active)
inhibition (mutant strain inhibition): 1.44%

CCn1c(N)c(Br)c(=O)[nH]c1=O
inhibition [1]: -1.38% (inactive)
inhibition (mutant strain inhibition): 6.81%

O=C(/C=C/c1ccc(F)cc1)NCCNC(=O)/C=C/c1ccc(F)cc1
inhibition [1]: 8.8% (inactive)
inhibition (mutant strain inhibition): -17%

COc1cccc(-c2cc3nc4c(c(N5CCC6(CC5)OCCO6)n3n2)CCCC4)c1
inhibition [1]: 69.6% (active)
inhibition (mutant strain inhibition): 33.9%

O=c1[nH]c(CN2CCOCC2)nc2scc(-c3ccccc3)c12
inhibition [1]: 5.72% (inactive)
inhibition (mutant strain inhibition): -6.95%

NC(=O)c1ccccc1N(Cc1ccccc1)S(=O)(=O)c1ccccc1
inhibition [1]: -1.27% (inactive)
inhibition (mutant strain inhibition): 17.1%

O=C(Nc1cccc(S(=O)(=O)Nc2ccc(Cl)cc2)c1)c1ccc2c(c1)OCCO2
inhibition [1]: 63.7% (active)
inhibition (mutant strain inhibition): 29.9%

O=C(COC(=O)Cc1ccc(Br)cc1)Nc1c(F)c(F)c(F)c(F)c1F
inhibition [1]: 19.9% (inactive)
inhibition (mutant strain inhibition): 7.41%

COc1ccccc1C(c1nnnn1CC1CCCO1)N1CCN(c2ccccc2)CC1 (centres undefined)
inhibition [1]: 24.2% (inactive)
inhibition (mutant strain inhibition): -7.45%

CCOC(=O)c1c(C2CC2)csc1NC(=O)CSCc1c(C)noc1C
inhibition [1]: -0.08% (inactive)
inhibition (mutant strain inhibition): 6.46%

C=CCNc1ncnc2ccc(Br)cc12
inhibition [1]: 6.92% (inactive)
inhibition (mutant strain inhibition): 5.26%

COCCNc1nc2nonc2nc1N1CCCC1c1nccs1 (centres undefined)
inhibition [1]: 17.4% (inactive)
inhibition (mutant strain inhibition): 12.6%

CCCNC(=O)Nc1ccccc1C(=O)Nc1ccc(OC)cc1
inhibition [1]: -0.69% (inactive)
inhibition (mutant strain inhibition): -0.17%

COc1cccc(C(=O)Oc2cc(C)[nH]c(=O)c2[N+](=O)[O-])c1
inhibition [1]: 15.8% (inactive)
inhibition (mutant strain inhibition): -9.84%

O=C(CN1CCCCCC1)NCCN1C(=O)S/C(=C\c2ccccc2Cl)C1=O
inhibition [1]: 2.91% (inactive)
inhibition (mutant strain inhibition): -4.16%

OCC1(CCc2ccccc2)CCN(Cc2ccc3nsnc3c2)CC1
inhibition [1]: 9.84% (inactive)
inhibition (mutant strain inhibition): 25.4%

COc1ccccc1NC(=S)N1CCN(C(c2ccccc2)c2ccccc2)CC1
inhibition [1]: 58.8% (active)
inhibition (mutant strain inhibition): 38.3%

CN(C)CCCN1C(=O)CSC1c1ccc([N+](=O)[O-])cc1 (centres undefined)
inhibition [1]: -4.48% (inactive)
inhibition (mutant strain inhibition): 1.39%

Cc1ccc2c(c1)C1CN(C)CCC1N2S(=O)(=O)c1ccc(Oc2ccc([N+](=O)[O-])cc2)cc1 (centres undefined)
inhibition [1]: 78.9% (active)
inhibition (mutant strain inhibition): 62.2%

Cc1cc(C(C)(C)C)cc(S(=O)(=O)Nc2ccc(C(=O)O)cc2)c1C
inhibition [1]: -13% (inactive)
inhibition (mutant strain inhibition): 10.3%

Cc1cccc(C)c1NC(=S)N(Cc1cccnc1)Cc1ccccc1Cl
inhibition [1]: -4.3% (inactive)
inhibition (mutant strain inhibition): -19.8%

Nc1cc(C(F)(F)F)ccc1N1CCOCC1
inhibition [1]: -6.55% (inactive)
inhibition (mutant strain inhibition): -2.84%

CCCCCC(=O)Nc1ccc(C(=O)N/N=C/c2ccc([N+](=O)[O-])cc2)cc1
inhibition [1]: -17% (inactive)
inhibition (mutant strain inhibition): 15.9%

CC(C)(C)N(CC#CCC(O)(c1ccccc1)C1CCCC1)CCO (centres undefined)
inhibition [1]: -9.77% (inactive)
inhibition (mutant strain inhibition): -9.45%

O=C(Nc1ccccc1N1CCCCC1)c1ccc2nccnc2c1
inhibition [1]: 26.1% (inactive)
inhibition (mutant strain inhibition): 32.9%

CCc1ccc(OCC(=O)OCC(=O)c2c(N)n(C)c(=O)n(C)c2=O)cc1
inhibition [1]: -10.7% (inactive)
inhibition (mutant strain inhibition): -9.86%

Cc1nn(C)cc1/C=N/NC(=O)c1sc2ccccc2c1Cl
inhibition [1]: -10.9% (inactive)
inhibition (mutant strain inhibition): 2.17%

O=C(N/N=C/c1ccc([N+](=O)[O-])cc1)c1c[nH]c2ccccc12
inhibition [1]: -8.33% (inactive)
inhibition (mutant strain inhibition): 14.7%

CC1CC(=S)Nc2ccccc2N1Cc1ccccc1 (centres undefined)
inhibition [1]: 65.9% (active)
inhibition (mutant strain inhibition): 26.3%

O=C(O)C1CC=CCC1C(=O)Nc1ccccc1C(=O)N1CCN(c2ccccc2)CC1 (centres undefined)
inhibition [1]: -12.3% (inactive)
inhibition (mutant strain inhibition): -3.47%

CCOC(=O)c1c(CN(C)C)n(-c2ccccc2)c2cc(Br)c(O)cc12
inhibition [1]: 9.54% (inactive)
inhibition (mutant strain inhibition): 7.76%

CCC(=O)Nc1cc(C(F)(F)F)ccc1N1CCCC1
inhibition [1]: -15.6% (inactive)
inhibition (mutant strain inhibition): 12.5%

CC(c1ccco1)N(C(=O)c1ccc(S(=O)(=O)N2CCCCC2)cc1)c1ccccn1 (centres undefined)
inhibition [1]: 4.63% (inactive)
inhibition (mutant strain inhibition): -4.51%

COCCN(C(=O)c1ccccc1F)c1c(N)n(Cc2ccccc2)c(=O)[nH]c1=O
inhibition [1]: 4.27% (inactive)
inhibition (mutant strain inhibition): 0.13%

S=C(NCCc1ccccc1)N1CCCCC1
inhibition [1]: 8.05% (inactive)
inhibition (mutant strain inhibition): 12.7%

Cc1ccc(C2=Nc3c(ccc4ccccc34)C(c3ccncc3)=NN2)cc1
inhibition [1]: 67.9% (active)
inhibition (mutant strain inhibition): 45.6%

CC(C)(C)c1ccc(Oc2ccc(N)cc2)cc1
inhibition [1]: 54.8% (inactive)
inhibition (mutant strain inhibition): 38%

CS(=O)(=O)n1nc(-c2ccco2)nc1N
inhibition [1]: -0.21% (inactive)
inhibition (mutant strain inhibition): -16.1%

CCOC(=O)c1cccc(NC(=O)CCOc2ccccc2)c1
inhibition [1]: 3.69% (inactive)
inhibition (mutant strain inhibition): 2.18%

CCCN(CCC)c1ccc(C(O)c2nnc(-c3ccccc3)o2)cc1 (centres undefined)
inhibition [1]: 76.5% (active)
inhibition (mutant strain inhibition): 31.6%

COc1ccc(NC(C)=O)cc1NC(=O)CN1CCN(C2c3ccccc3-c3ccccc32)CC1
inhibition [1]: 60.1% (active)
inhibition (mutant strain inhibition): 41.5%

CN(C)S(=O)(=O)c1cccc(NC(=O)COC(=O)/C=C/c2cccs2)c1
inhibition [1]: 0.4% (inactive)
inhibition (mutant strain inhibition): -0.76%

CC1CCN(C(=O)c2ccc(CSc3ccc(Cl)cc3)cc2)CC1
inhibition [1]: 75.2% (active)
inhibition (mutant strain inhibition): 26.4%

CC(C)NC(=S)N1CCN(S(C)(=O)=O)CC1
inhibition [1]: -2.96% (inactive)
inhibition (mutant strain inhibition): 11.2%

CC(C)Oc1ccc(CCc2nnc(SCC(=O)O)n2-c2ccccc2)cc1
inhibition [1]: -10.3% (inactive)
inhibition (mutant strain inhibition): 10.7%

Cc1cccc(NC(=S)Nc2ccc3cn[nH]c3c2)c1
inhibition [1]: 3.94% (inactive)
inhibition (mutant strain inhibition): -1.45%

CCOCCCNC(=S)N1CCC(NC(=O)C2CCCCC2)CC1
inhibition [1]: 6.14% (inactive)
inhibition (mutant strain inhibition): 2.16%

O=C(CS(=O)(=O)Cc1ccccc1)Nc1cccnc1
inhibition [1]: 90.1% (active)
inhibition (mutant strain inhibition): 19.3%

Cc1nc2ccccc2nc(C)c1=NOCc1ccc(Cl)cc1Cl
inhibition [1]: 67.9% (active)
inhibition (mutant strain inhibition): 2.92%

COc1ccccc1NC(=O)C1=C(C)Nc2nnnn2C1c1cccc(Br)c1 (centres undefined)
inhibition [1]: -12.6% (inactive)
inhibition (mutant strain inhibition): -7.01%

Cc1ccc(OCC(=O)Nc2ccc(S(=O)(=O)Nc3ccccn3)cc2)cc1
inhibition [1]: -2.17% (inactive)
inhibition (mutant strain inhibition): -9.5%

Cn1c(N)c(C(=O)COC(=O)c2ccccc2NCc2ccco2)c(=O)n(C)c1=O
inhibition [1]: 12.2% (inactive)
inhibition (mutant strain inhibition): -19.6%

COC(=O)CCNC(=O)c1ccc2[nH]c(C)c(C)c2c1
inhibition [1]: 3.23% (inactive)
inhibition (mutant strain inhibition): -1.22%

COc1ccc(CNC(=O)CN2CCC(n3nnc4cc(F)ccc43)CC2)cc1
inhibition [1]: 3.98% (inactive)
inhibition (mutant strain inhibition): -18.3%

CS(=O)(=O)N(CC(O)Cn1c2ccccc2c2ccccc21)c1cccc2ccccc12 (centres undefined)
inhibition [1]: 31.9% (inactive)
inhibition (mutant strain inhibition): 7.33%

CC(C)C(=O)NCc1cc(-c2ccc(Cl)cc2)no1
inhibition [1]: 1.64% (inactive)
inhibition (mutant strain inhibition): -1.57%

COc1cc(SC#N)ccc1N=Cc1c(C)[nH]n(-c2ccc(C)cc2)c1=O
inhibition [1]: 81.4% (active)
inhibition (mutant strain inhibition): 11.6%

Cc1ccccc1-c1n[nH]c(=S)n1C
inhibition [1]: -5.68% (inactive)
inhibition (mutant strain inhibition): 4.36%

O=C(CN1C(=O)/C(=C\c2ccc(C(F)(F)F)cc2)Sc2ccccc21)NCc1ccco1
inhibition [1]: 49% (inactive)
inhibition (mutant strain inhibition): 3.15%

CC(=O)NCC(=O)N(Cc1ccco1)C1(C(=O)NC2CCCC2)CCCCC1
inhibition [1]: -0.52% (inactive)
inhibition (mutant strain inhibition): 10.2%

COc1cccc(-c2nc(S(=O)(=O)c3ccccc3)c(N3CCOCC3)o2)c1
inhibition [1]: -12% (inactive)
inhibition (mutant strain inhibition): -5.11%

COc1ccc(N2CCN(c3ccc([N+](=O)[O-])nc3)CC2)cc1
inhibition [1]: 15.8% (inactive)
inhibition (mutant strain inhibition): 8.11%

O=[N+]([O-])c1ccc(Oc2ccc(F)cc2Br)c2ccncc12
inhibition [1]: 68.7% (active)
inhibition (mutant strain inhibition): 58.1%

C/C(=N\NC(=S)NCc1ccccc1)c1ccc(Cl)cc1
inhibition [1]: 31.1% (inactive)
inhibition (mutant strain inhibition): 21.1%

CCOc1ccccc1NC(=O)Nc1cc(OC)ccc1OC
inhibition [1]: -4.32% (inactive)
inhibition (mutant strain inhibition): 11.2%

COc1ccc(NC(=S)NCCNC(C)=O)cc1
inhibition [1]: 3.42% (inactive)
inhibition (mutant strain inhibition): 8.02%

COc1cc(Cl)c(C)cc1NC(=O)CSc1nnc(-c2cccnc2)n1Cc1ccco1
inhibition [1]: 2.54% (inactive)
inhibition (mutant strain inhibition): 2.3%

Cc1nc(C)c(C(=O)N(c2ccc(C)c(C)c2)C(C(=O)NCc2ccco2)c2ccccc2)s1 (centres undefined)
inhibition [1]: 16.8% (inactive)
inhibition (mutant strain inhibition): 9.51%

CC(=O)Nc1ccccc1OC(C)C(=O)N1CCC(C)CC1 (centres undefined)
inhibition [1]: -7.46% (inactive)
inhibition (mutant strain inhibition): 7.56%

Cc1ccc(Nc2ccc(C(N)=O)cc2[N+](=O)[O-])cc1
inhibition [1]: 2.16% (inactive)
inhibition (mutant strain inhibition): -8.75%

O=C(Oc1cccc(O)c1)C1CCCCC1
inhibition [1]: -7.96% (inactive)
inhibition (mutant strain inhibition): 7.95%

CC(C)(C)c1ccc(OC2=CS(=O)(=O)c3ccccc32)cc1
inhibition [1]: 59% (active)
inhibition (mutant strain inhibition): 35.3%

CC(/C=C/c1ccccc1)=N\NC(=O)C1CC1(C)c1ccccc1 (centres undefined)
inhibition [1]: 71.7% (active)
inhibition (mutant strain inhibition): 59.3%

Cc1ccc(NC(=S)N(Cc2ccco2)C(C)c2cccs2)cc1 (centres undefined)
inhibition [1]: 75.8% (active)
inhibition (mutant strain inhibition): 51.5%

S=C(c1ccc(-c2ccccc2)o1)N1CCCCC1
inhibition [1]: 43.1% (inactive)
inhibition (mutant strain inhibition): 35.3%

CCCCCCOC(=O)NCC(O)c1ccccc1 (centres undefined)
inhibition [1]: -6.62% (inactive)
inhibition (mutant strain inhibition): -10.2%

COc1ccc(-c2ccc(CCC(=O)O)n2-c2ccc(O)cc2)cc1
inhibition [1]: -12.3% (inactive)
inhibition (mutant strain inhibition): -2.11%

CCOC(=O)c1[nH]ncc1CN1CCCC(C(=O)c2ccc(OC)cc2C)C1 (centres undefined)
inhibition [1]: 3.7% (inactive)
inhibition (mutant strain inhibition): 9.86%

O=C1c2ccccc2NC(c2ccccc2O)N1NS(=O)(=O)c1ccccc1 (centres undefined)
inhibition [1]: -6.26% (inactive)
inhibition (mutant strain inhibition): -11.6%

Cc1ccc(OCC(=O)N/N=C/c2ccncc2)cc1
inhibition [1]: -0.91% (inactive)
inhibition (mutant strain inhibition): -0.34%

CC(NCc1nc2ccccc2n1C)C12CC3CC(CC(C3)C1)C2 (centres undefined)
inhibition [1]: 30.5% (inactive)
inhibition (mutant strain inhibition): 16.6%

COC(=O)c1sc(NC(=O)c2csc3c2CCCC3)nc1C
inhibition [1]: 16.5% (inactive)
inhibition (mutant strain inhibition): 0.86%

CCOC(=O)N1CCN(S(=O)(=O)c2cc(Br)cc3c2N(C(=O)C2CC2)CC3)CC1
inhibition [1]: -4.28% (inactive)
inhibition (mutant strain inhibition): 4.16%

COC(=O)C1=C(Nc2ccc(C)cc2)C=C(C)C(C(=O)OC)C1c1ccc(F)cc1 (centres undefined)
inhibition [1]: 72.8% (active)
inhibition (mutant strain inhibition): -7.13%

O=C(CCCN1C(=O)/C(=C/c2ccccc2)SC1=S)Nc1ccc(O)cc1
inhibition [1]: -11.2% (inactive)
inhibition (mutant strain inhibition): 6.5%

CCOC(=O)c1ccccc1NS(=O)(=O)c1ccc(OC)cc1
inhibition [1]: 38% (inactive)
inhibition (mutant strain inhibition): 30.7%

COc1ccc(NC(=O)COC(=O)CNC(=O)C2CCCCC2)cc1
inhibition [1]: -11.9% (inactive)
inhibition (mutant strain inhibition): 12.1%
